Here are results for five compounds from PubChem BioAssay.

Structures are written as SMILES. Activity calls are given as the source filed them.

For test [1], the system named is Plasmodium falciparum Sir2 (PF13_0152, Sir2A). Nature of the test: pfSir2 binders on small-molecule microarrays, primary screen, biochemical, small-molecule microarray, 635 nm fluorescence (AID 1098).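 Note: score merges spot fluorescence intensity with its signal-to-noise ratio.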 To be noted: small-molecule microarray binding, fluorescence 635 nm; higher = more signal.
The nature of test [2]: small-molecule microarray binders of probe aDKK1, primary screen, biochemical, biotinylated probe, 635/667 nm fluorescence (AID 1099).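 Note: score merges 667nm spot fluorescence with signal to noise across triplicate slides.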 To be noted: higher = more signal.
A short description of test [3]: small-molecule microarray binders of probe aCHRDL2, primary screen, biochemical, biotinylated probe, 635/667 nm fluorescence (AID 1100). Conditions: higher = more signal.
The nature of test [4]: splicing luciferase reporter signal modulators, primary screen, spliceosome inhibition project, cell-based, HEK293, splice +/- reporter (AID 1101).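 Note: HEK293 cells carrying a splicing-competent luciferase reporter gene; test concentration not given here.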 Conditions: luminescence, 24 h, higher = more signal, called active from +8 up or from −8 down. For orientation: Reporter assays use an easily measured gene product as a stand-in for the process of interest.
For test [5], the target named is Fibroblast growth factor 10 (Homo sapiens) (UniProt O15520). Nature of the test: FGF10 binders on small-molecule microarrays, primary screen, biochemical, small-molecule microarray, 635 nm fluorescence (AID 1102). Conditions: FGF10 binding, fluorescence 635 nm, higher = more signal.
Fibroblast growth factor 10 (Homo sapiens), sequence (O15520 whole entry, looked up): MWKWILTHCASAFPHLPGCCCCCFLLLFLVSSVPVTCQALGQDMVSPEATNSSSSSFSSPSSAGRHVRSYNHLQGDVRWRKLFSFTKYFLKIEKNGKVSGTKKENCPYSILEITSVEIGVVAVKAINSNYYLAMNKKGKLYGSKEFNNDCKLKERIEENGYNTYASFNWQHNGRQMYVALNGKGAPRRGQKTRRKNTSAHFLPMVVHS
Test [6] deals with glycogen synthase kinase-3 (GSK3A per assay name; protocol says GSK3B). Nature of the test: GSK3 binders on small-molecule microarrays, primary screen, biochemical, small-molecule microarray, 635 nm fluorescence, GSK3A (AID 1103). Note: the record names both GSK3A and GSK3B. Conditions: small-molecule microarray binding, fluorescence 635 nm; higher = more signal.
The target in test [7] is Epidermal growth factor receptor (Homo sapiens) (UniProt P00533). Nature of the test: EGFR binders on small-molecule microarrays, primary screen, biochemical, small-molecule microarray, 635 nm fluorescence (AID 1104).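 Note: score merges 667 nm emission intensity with spot signal to noise over triplicate slides.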 Conditions: EGFR binding, higher = more signal.
Epidermal growth factor receptor (Homo sapiens), sequence (P00533 whole entry, looked up): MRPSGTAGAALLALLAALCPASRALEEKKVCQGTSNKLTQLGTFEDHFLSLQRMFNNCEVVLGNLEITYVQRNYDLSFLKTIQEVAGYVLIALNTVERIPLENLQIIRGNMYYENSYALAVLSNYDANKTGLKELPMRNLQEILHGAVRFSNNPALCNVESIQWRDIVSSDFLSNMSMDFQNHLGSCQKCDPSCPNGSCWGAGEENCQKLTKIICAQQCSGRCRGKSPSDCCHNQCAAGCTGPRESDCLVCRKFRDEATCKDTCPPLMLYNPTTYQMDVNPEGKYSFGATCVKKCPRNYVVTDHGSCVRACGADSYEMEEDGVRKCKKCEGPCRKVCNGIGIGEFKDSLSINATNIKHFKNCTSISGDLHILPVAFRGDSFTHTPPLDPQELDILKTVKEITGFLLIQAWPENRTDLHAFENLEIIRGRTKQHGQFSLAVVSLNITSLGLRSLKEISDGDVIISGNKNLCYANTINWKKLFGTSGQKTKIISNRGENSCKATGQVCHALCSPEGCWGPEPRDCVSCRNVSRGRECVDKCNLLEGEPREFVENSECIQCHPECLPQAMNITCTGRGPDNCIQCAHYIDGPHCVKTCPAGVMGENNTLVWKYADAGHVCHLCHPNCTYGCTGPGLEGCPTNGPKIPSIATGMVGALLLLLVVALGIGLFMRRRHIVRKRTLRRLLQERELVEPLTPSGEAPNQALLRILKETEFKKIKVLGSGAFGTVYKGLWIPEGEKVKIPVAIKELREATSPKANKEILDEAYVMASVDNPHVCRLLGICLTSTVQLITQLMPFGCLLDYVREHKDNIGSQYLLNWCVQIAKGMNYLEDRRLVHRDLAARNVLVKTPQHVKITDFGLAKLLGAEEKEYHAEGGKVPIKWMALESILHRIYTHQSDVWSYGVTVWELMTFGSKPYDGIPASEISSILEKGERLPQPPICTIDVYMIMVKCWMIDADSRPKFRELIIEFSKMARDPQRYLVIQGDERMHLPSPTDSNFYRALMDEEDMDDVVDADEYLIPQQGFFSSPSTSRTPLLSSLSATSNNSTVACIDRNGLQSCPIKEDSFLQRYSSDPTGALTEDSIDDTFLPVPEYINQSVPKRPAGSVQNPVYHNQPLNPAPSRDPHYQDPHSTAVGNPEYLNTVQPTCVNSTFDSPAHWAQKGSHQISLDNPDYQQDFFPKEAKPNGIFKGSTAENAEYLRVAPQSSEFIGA
In test [8] the target is Follistatin-related protein 3 (Homo sapiens) (UniProt O95633). Nature of the test: FSTL3 binders on small-molecule microarrays, primary screen, biochemical, small-molecule microarray, 635 nm fluorescence (AID 1105).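 Note: score merges emission near 667 nm and signal to noise per printed spot across three slides.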 Conditions: FSTL3 binding, higher = more signal.
Follistatin-related protein 3 (Homo sapiens), sequence (O95633 whole entry, looked up): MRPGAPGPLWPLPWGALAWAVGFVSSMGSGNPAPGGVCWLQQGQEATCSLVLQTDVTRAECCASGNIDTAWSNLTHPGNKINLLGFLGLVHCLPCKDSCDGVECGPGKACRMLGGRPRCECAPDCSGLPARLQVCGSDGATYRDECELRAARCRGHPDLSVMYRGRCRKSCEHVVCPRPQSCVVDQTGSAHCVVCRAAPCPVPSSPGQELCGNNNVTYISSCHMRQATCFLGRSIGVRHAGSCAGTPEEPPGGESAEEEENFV
The target in test [9] is Dickkopf-related protein 1 (Homo sapiens) (UniProt O94907). Nature of the test: DKK1 binders on small-molecule microarrays, primary screen, biochemical, small-molecule microarray, 635 nm fluorescence scan (AID 1106).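 Note: score merges emission near 667 nm with signal to noise over three replicate slides.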 Conditions: DKK1 binding, higher = more signal.
Dickkopf-related protein 1 (Homo sapiens), sequence (O94907 whole entry, looked up): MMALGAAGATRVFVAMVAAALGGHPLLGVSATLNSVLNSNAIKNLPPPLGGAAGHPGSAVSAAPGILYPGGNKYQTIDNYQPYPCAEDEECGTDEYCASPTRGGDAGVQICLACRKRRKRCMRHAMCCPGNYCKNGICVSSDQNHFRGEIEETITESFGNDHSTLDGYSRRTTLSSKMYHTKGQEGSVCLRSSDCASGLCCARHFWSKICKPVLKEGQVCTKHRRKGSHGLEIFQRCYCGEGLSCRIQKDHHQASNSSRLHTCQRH
For test [10], the system named is Inhibin beta A chain (activin A). Nature of the test: INHBA (activin A) binders on microarrays, primary screen, biochemical, small-molecule microarray, 635 nm fluorescence scan (AID 1107).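 Note: mouse activin A protein probed at 4.33 µg/mL on printed slides; score merges bound-protein fluorescence near 667 nm with spot signal-to-noise.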 To be noted: small-molecule microarray binding, higher = more signal.
Test [11] deals with Human papillomavirus type 1a protein E7 (residues 44-93). Nature of the test: HPV1a E7 fragment binders on microarrays, primary screen, biochemical, small-molecule microarray, residues 44-93, 635 nm fluorescence (AID 1108).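 Note: E7 fragment applied at 1 µg/mL in TBST for 1 h at 4 C; score combines spot fluorescence with its signal to noise ratio.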 Conditions: small-molecule microarray binding, fluorescence 635 nm; higher = more signal.
Test [12] in a line: modulators of HCV replicon luciferase signal, primary screen, HCV replication inhibitor project, Huh7 cells, luciferase reporter (AID 1109).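 Note: huh7 hepatoma cells harbouring a luciferase neomycin HCV replicon reporter; luciferase luminescence as measure of HCV replicon replication; test concentration not given here.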 To be noted: 48 h, higher = more signal. For orientation: Replicon systems follow genome replication, usually without infectious particles.
Test [13] has as its target Left-right determination factor 2 (Homo sapiens) (UniProt O00292). Nature of the test: LEFTY2 binders on small-molecule microarrays, primary screen, biochemical, small-molecule microarray, 635 nm fluorescence scan (AID 1110). Conditions: LEFTY2 binding, higher = more signal.
Test [14] concerns the target Calmodulin-1 (Homo sapiens) (UniProt P0DP23). Nature of the test: CALM1 binders on microarrays, EGTA buffer, profiling panel, biochemical, small-molecule microarray, Cy5-labelled CALM1 (AID 1111).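 Note: labelled calmodulin applied in Tris saline Tween buffer holding calcium plus EGTA and DTT.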 To be noted: Cy5-CALM1 binding fluorescence, higher = more signal.
Test [15] has the same target. Nature of the test: calcium-bound CALM1 binders on microarrays, profiling panel, artefact control for SMM control-protein annotation, biochemical, small-molecule microarray, Cy5-labelled CALM1, plus calcium (AID 1112).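 Note: score merges spot fluorescence with signal to noise from triplicate slides.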 Conditions: Cy5-CALM1 binding fluorescence, higher = more signal.
A short description of test [16]: small-molecule microarray binders of probe aWnt5a, primary screen, biochemical, biotinylated probe, 635/667 nm fluorescence (AID 1113).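 Note: score merges 667 nm fluorescence intensity with signal-to-noise per printed feature.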 Conditions: higher = more signal.
Test [17] can be described thus: small-molecule microarray binders of probe aShh, primary screen, biochemical, biotinylated probe, 635/667 nm fluorescence (AID 1114).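 Note: probe is biotin-labelled aShh protein from a stem cell growth factor screen; measures binding of labelled protein to compounds printed on the slide; score merges feature fluorescence at 667 nm with signal-to-noise.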 To be noted: higher = more signal.
A short description of test [18]: small-molecule microarray binders of probe aNog, primary screen, biochemical, biotinylated probe, 635/667 nm fluorescence (AID 1115).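 Note: probe is biotinylated aNog protein used at 0.15 µg/mL for 1 h at 4 C; z-score combines 667 nm fluorescence of each spot with its signal to noise.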 Conditions: higher = more signal.
Test [19] concerns the target Torsin-1A-interacting protein 1 (Homo sapiens) (UniProt Q5JTV8). Nature of the test: LAP1 binders from COS7 cell lysate, primary screen, small-molecule microarray, 635/667 nm fluorescence (AID 1116). To be noted: COS7-hLAP1 lysate binding, 635 nm fluorescence, higher = more signal.
The target of test [20] is Alpha-bungarotoxin (Bungarus multicinctus) (UniProt P60615). Nature of the test: alpha-bungarotoxin binders on microarray, profiling panel, artefact control for SMM control protein annotation, biochemical, small-molecule microarray, Alexa647 label, 635/667 nm fluorescence (AID 1117). To be noted: alpha-BTX-A647 binding fluorescence, higher = more signal.
Alpha-bungarotoxin (Bungarus multicinctus), sequence (P60615 whole entry, looked up): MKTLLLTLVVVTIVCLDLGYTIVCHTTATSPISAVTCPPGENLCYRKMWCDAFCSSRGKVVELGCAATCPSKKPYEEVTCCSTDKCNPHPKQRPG

Left-right determination factor 2 (Homo sapiens), sequence (O00292 whole entry, looked up): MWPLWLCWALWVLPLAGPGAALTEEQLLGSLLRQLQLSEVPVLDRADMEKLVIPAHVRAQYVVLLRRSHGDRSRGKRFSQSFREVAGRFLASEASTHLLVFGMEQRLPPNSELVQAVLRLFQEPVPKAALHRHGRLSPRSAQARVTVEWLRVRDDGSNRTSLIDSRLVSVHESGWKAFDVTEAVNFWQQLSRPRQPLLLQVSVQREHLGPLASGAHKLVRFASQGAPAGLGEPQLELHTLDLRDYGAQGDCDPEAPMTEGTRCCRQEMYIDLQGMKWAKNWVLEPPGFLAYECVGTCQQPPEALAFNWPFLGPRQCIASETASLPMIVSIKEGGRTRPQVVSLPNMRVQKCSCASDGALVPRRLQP
Torsin-1A-interacting protein 1 (Homo sapiens), sequence (Q5JTV8 whole entry, looked up): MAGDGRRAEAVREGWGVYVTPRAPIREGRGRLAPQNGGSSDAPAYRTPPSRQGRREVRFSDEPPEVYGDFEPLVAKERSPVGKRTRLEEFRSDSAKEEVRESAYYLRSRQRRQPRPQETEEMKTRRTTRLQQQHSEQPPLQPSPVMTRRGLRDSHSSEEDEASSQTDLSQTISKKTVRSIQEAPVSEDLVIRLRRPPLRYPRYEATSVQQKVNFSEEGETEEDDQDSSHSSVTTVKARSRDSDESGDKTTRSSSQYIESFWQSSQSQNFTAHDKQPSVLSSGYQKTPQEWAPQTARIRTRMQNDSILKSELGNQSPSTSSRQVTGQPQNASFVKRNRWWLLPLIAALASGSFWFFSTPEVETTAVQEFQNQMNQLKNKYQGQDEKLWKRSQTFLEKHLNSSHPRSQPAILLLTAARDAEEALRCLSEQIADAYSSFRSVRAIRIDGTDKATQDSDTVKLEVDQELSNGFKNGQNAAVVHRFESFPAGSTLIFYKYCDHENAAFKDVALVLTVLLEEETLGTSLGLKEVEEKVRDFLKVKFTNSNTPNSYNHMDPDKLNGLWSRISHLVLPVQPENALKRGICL

In the case of `COCCOC(=O)N1C(=O)[C@@]2(c3cc(C#CCC(C(=O)OC)C(=O)OC)ccc31)[C@H](c1ccccc1OCCO)N1[C@H](c3ccccc3)[C@H](c3ccccc3)OC(=O)[C@H]1[C@@H]2C(=O)N1CCc2cc(OC)c(OC)cc2C1`, the composite z-score was 1.24 in [1]; 0.176 in test [2]; -0.131 in [3]; 1.16 in test [5]; 1.33 in test [6]; 0.99 in [7]. Moreover, the composite z-score was 1.3 in test [8]; 1.42 in [9]; 0.645 in test [10]; 1.2 in [11]; 0.958 in test [13]; 1.54 in test [14]. Also, the composite z-score in test [15] is 0.0013; in [16] it was -0.363; in [17], -0.148; in test [18], -0.289; in test [19], 0.496; in test [20], 0.942. Also, the z-score in test [4] is -0.988 (inactive); in test [12] it was -1.79.

Turning to `Cc1cc(C)c(C(O)C2C=CC3C(=O)N(C)C(=O)C3N2Nc2ccccc2)c(C)c1` (stereo not given), the composite z-score in [1] was 1.13; in test [2], 1.84; in [3], 0.796; in test [5], 0.636; in test [6], 0.399; in [7], 0.745. Also, the composite z-score in test [8] was 0.38; in test [9], 0.209; in test [10], 1.25; in test [11], -0.7; in test [13] it was 0.627; in test [14], 1.16. The composite z-score in test [15] was -0.0299; in test [16] it was 0.881; in test [17], 0.365; in [18], 1.45; in test [19], 1.23; in test [20] it was 0.821. The values for the z-score in test [4] and in test [12] were 0.55 (inactive) and 0.228, respectively.

In the case of `O=C1O[C@@H](c2ccccc2)[C@@H](c2ccccc2)N2[C@@H](c3ccc(O)cc3)[C@]3(C(=O)Nc4ccc(C#CC5(O)CCCCCC5)cc43)[C@@H](C(=O)N3CCCCCCC3)[C@H]12`, the composite z-score in test [1] is 1.99; in test [2] it was 2.61; in [3] it was 1.26; in test [5], 1.51; in [6] it was 1.38; in [7], 1.83. Also, the composite z-score in test [8] stood at 1.53; in [9], 2.49; in test [10] it was 1.86; in [11], 1.48; in test [13], 1.43; in test [14], 2.6. Moreover, the composite z-score in test [15] worked out at 1.61; in test [16] it was 1.45; in test [17], 2.73; in [18], 3.67; in [19], 4.7; in test [20] it was 3.03. Moreover, the values for the z-score in test [4] and in test [12] were -0.612 (inactive) and -1.29, respectively.

For the compound `C=CCOC(=O)[C@@H]1[C@H]2C(=O)O[C@H](c3ccccc3)[C@H](c3ccccc3)N2[C@H](c2ccc(OCCOC(=O)[C@@H]3C[C@@H]4C(=O)NCC(=O)N4[C@@H]3c3cccc(OCCO)c3)cc2)[C@@]12C(=O)Nc1ccc(I)cc12`, the composite z-score in test [1] was 1.05; in test [2] it was 0.0651; in test [3], -0.162; in test [5], 1.29; in test [6], 1.16; in [7] it was 1.12. In addition, the composite z-score in test [8] amounted to 1.1; in [9], 0.866; in test [10], 0.884; in [11], 1.43; in [13] it was 0.949; in test [14], 0.689. Also, the composite z-score in [15] was -0.0508; in [16] it was -0.0735; in [17], -0.043; in [18], 1.07; in test [19] it was -1.86; in [20], 1.75. In addition, the z-score in test [4] is -0.798 (inactive); in [12], -1.54.

Consider `CCOC(=O)C1=CCC(c2ccc([N+](=O)[O-])cc2)N(S(=O)(=O)c2ccc(C)cc2)C1` (stereo not given), for which the composite z-score in [1] is 0.376; in test [2], 0.616; in [3] it was 0.983; in test [5] it was -0.0502; in test [6] it was 0.0526; in test [7], -0.356. Further, the composite z-score in [8] was 0.171; in [9], -0.421; in [10], 1.32; in test [11], 1.08; in test [13] it was -0.087; in test [14] it was 0.279. Also, the composite z-score was 0.548 in [15]; -0.0644 in test [16]; 0.138 in test [17]; 0.61 in [18]; 0.304 in test [19]; 0.159 in test [20]. Further, the values for the z-score in [4] and in test [12] were -0.22 (inactive) and -2.35, respectively.
